High-throughput results (PubChem BioAssay)
Sfp inh = Sfp phosphopantetheinyl transferase inhibition | Potency, µM, inactives show largest response in the series, negative = inhibition, usual class: inhibitors | Q9F4F7 | 3.5% of 310,000 active | Biochemical Sfp PPTase activity, qHTS;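 also: the enzyme is Sfp with the accession as filed and its product quenches rhodamine fluorescence; potency is read from the fitted curve at half-maximal effect; 0% = enzyme reaction without inhibitor and -100% = no enzyme wells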
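After 15 min at room temperature with compound, 15 nM Sfp received 5 uM rhodamine-CoA plus 12.5 uM BHQ-2-ybbR (50 mM Hepes pH 7.6, 10 mM MgCl2). Rate came from the fluorescence difference over 30 min, ex 525/em 598 nm.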
RGS12 GoLoco inh = inhibitors of human Gai1-RGS12 GoLoco interaction (red fluorophore); P63096; Gai1:RGS12 GoLoco peptide FP, rhodamine, 10 min; Potency, µM (doses to about 61.6 µM), for the others: at the highest dose activity, negative = inhibition, most hits filed as inhibitors; 0.44% of 230,000 active; active = well fitted inhibition curve with a large enough effect, not every such curve was filed as active; inactive = no such curve, though single readings can be large or run the other way; also: potency is read from the fitted curve at half-maximal effect; nearly all actives have a fitted effect of over 30% in size
Coupling enz = inhibits coupling enzyme system, counter-screen for aldolase hits | coupling enzyme system counterscreen, AmpLite Red fluorescence | activity change, negative = inhibition, % at 58.2 µM, hits read low | 0.67% of 290,000 active | AID 2472; in the data active = activity change below about -30%
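Fluorescence at 525 nm excitation and 598 nm emission measured inhibition of the coupled detection system without aldolase. Compounds (at 57.5 uM final) were preincubated 10 min at room temperature with coupling enzyme reagent before a 20 min substrate/AmpLite Red step.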
KDM4E inh = JMJD2E (human) inhibition | B2RXH2 | JMJD2E catalytic domain, FDH-coupled NADH fluorescence (FDH is formaldehyde dehydrogenase) | Potency, µM (top dose mostly 57.1 µM), without a hit: at the highest dose activity change, negative = inhibition, hits mostly inhibitors | 1.6% of 230,000 active | AID 2147; active = well fitted inhibition curve with a large enough effect, not every such curve was filed as active; inconclusive = small, poorly fitted or top-dose-only effect, or another doubt; inactive = no such curve, though single readings can be large or run the other way;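 also: potency is read from the fitted curve at half-maximal effect; 0% = wells with enzyme and -100% = buffer wells without enzyme; nearly all actives have a fitted effect of over 50% in size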
ALDH1A1 inh = inhibitors of human aldehyde dehydrogenase 1A1; AID 1030; 7.3% of 220,000 active; Purified ALDH1A1, NADH fluorescence, propionaldehyde substrate; Potency, µM (top dose mostly 75.3 µM), without a hit: at the highest dose activity, negative = inhibition, actives largely listed as inhibitors; active = well fitted inhibition curve with a large enough effect, not every such curve was filed as active; inconclusive = small, poorly fitted or top-dose-only effect, or another doubt; inactive = no such curve, though single readings can be large or run the other way;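 also: potency is read from the fitted curve at half-maximal effect; plate controls were no enzyme wells and a reference inhibitor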
Target sequence (P00352 whole entry, looked up): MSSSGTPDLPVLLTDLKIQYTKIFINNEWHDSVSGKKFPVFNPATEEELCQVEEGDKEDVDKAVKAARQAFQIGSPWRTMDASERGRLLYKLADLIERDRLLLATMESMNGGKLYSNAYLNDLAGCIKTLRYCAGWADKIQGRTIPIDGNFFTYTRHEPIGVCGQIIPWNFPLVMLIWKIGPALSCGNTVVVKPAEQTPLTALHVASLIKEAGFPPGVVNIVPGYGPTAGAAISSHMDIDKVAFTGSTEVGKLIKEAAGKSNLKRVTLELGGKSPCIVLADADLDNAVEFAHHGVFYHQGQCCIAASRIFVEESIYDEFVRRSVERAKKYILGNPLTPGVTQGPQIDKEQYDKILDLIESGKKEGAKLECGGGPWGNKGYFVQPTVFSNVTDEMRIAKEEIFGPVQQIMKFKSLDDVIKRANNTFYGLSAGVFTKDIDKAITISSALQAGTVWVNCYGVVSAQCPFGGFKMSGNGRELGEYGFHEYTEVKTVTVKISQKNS
NPSR antag = neuropeptide S receptor (human) antagonism, cAMP | Q6W5P4 | CHO-NPSR cells, cAMP TR-FRET, antagonist mode | Potency, µM (titrated, usually from 38.3 µM), without a hit: top-dose activity change, negative = inhibition, most hits filed as inhibitors | 1% of 220,000 active | AID 1461; also: potency is read from the fitted curve at half-maximal effect; nearly all actives have a fitted effect of over 50% in size
* = called active by the depositor; ? = inconclusive; / = no result shown; [ ] = another dose, or the depositor's remark. The list is not random: actives were taken first. Their share in the collection is about 8.5%. Unless noted, calls follow the shape of the dose curve; as a rule, active = well fitted curve in the direction sought with a large enough effect; inconclusive = small, poorly fitted or top-dose-only effect, or another doubt; inactive = no such curve, though single readings can be large; an effect the other way counts as inactive or inconclusive. Unless noted, % is scaled to controls: 0 for no effect and ±100 for the full control effect.

SMILES	Sfp inh	RGS12 GoLoco inh	Coupling enz	KDM4E inh	ALDH1A1 inh	NPSR antag
O=C(CNc1cc(S(=O)(=O)N2CCOCC2)ccc1N1CCCC1)N1CCc2ccccc21	5%	1%	-1	?	25µM*	-24%
Cc1ccc(CNC(=O)c2cc3c(=O)n(C)c4ccccc4c3n2C)o1	56µM*	-4%	3	?	-14%	-3%[46.1 µM]
C/C=C/c1ccc(OCC(=O)OCc2csc(CC(=O)Nc3ccccc3C)n2)c(OC)c1	-2%	/	3	/	/	/
O=C(O)C1CC=CCC1C(=O)Nc1cccc(Cl)c1 (stereo unspecified)	11%	-11%	6	1%	18µM*	-5%[46.1 µM]
CN1CCN(C(=O)c2cccc(COc3cc(Cl)ccc3Cl)c2)CC1	11%	-3%	2	0%	10µM*	4%
CC1CCN(c2ccc(NC(=O)Cc3ccccc3)cc2)CC1	6%	-10%	0	-8%	6%	-7%
NC(=O)c1sc2nccc(Nc3ccccc3)c2c1N	40µM*	-14%	0	?	?	-14%[46.1 µM]
CN(C1CCS(=O)(=O)C1)S(=O)(=O)c1ccccc1 (stereo unspecified)	11µM*	20%	-7	0%	-5%	0%
CCN1C(=O)c2ccccc2Sc2ccc(C(=O)NCCCN(CC(C)C)CC(C)C)cc21	-3%	/	1	/	/	/
N=C1N=C(N)c2cc3ccccc3cc21	/	2%	/	/	?	/
CCCC(=O)C1=C(N(C)c2ccccc2)CC(C)(C)CC1=O	9%	/	-1	/	/	/
CCN(CC(=O)NC1CCS(=O)(=O)C1)S(=O)(=O)c1ccc(C)c(C)c1 (stereo unspecified)	-18%	0%	-2	-6%	-5%	15%
O=S(=O)(NCc1ccccc1)c1ccc(-n2cccn2)cc1	10%	/	2	/	/	/
COc1c(OC2OC(C(=O)O)C(O)C(O)C2O)cc(O)c2c(=O)cc(-c3ccccc3)oc12 (stereo unspecified)	40µM*	9%	0	?	?	0%
Cc1nc2oc(C(=O)c3ccc(Br)cc3)c(N)c2c2c1COC(C)(C)C2	-7%	/	5	-3%	?	-22%[46.1 µM]
COc1cc(C(=O)N/N=C/c2ccccn2)cc(OC)c1OC	56µM*	4%	2	?	-6%	11%
CC(=O)Nc1ccc(S(=O)(=O)Nc2ccc(Nc3ccccc3)cc2)cc1	-2%	/	0	/	/	/
COc1ccc(-c2csc(N(CCCN(C)C)C(=O)c3ccc(Br)cc3)n2)cc1	35µM*	/	-1	/	/	/
COc1ccc(N(C(C)C(=O)N/N=C/c2ccc(OC(C)C)cc2)S(C)(=O)=O)cc1 (stereo unspecified)	10%	-7%	-3	-4%	14µM*	-11%[46.1 µM]
COC(=O)[C@@H]1[C@@H]2C[C@H]3c4[nH]c5cc(OC)ccc5c4CCN3C[C@@H]2C[C@H](OC(=O)c2cc(OC)c(OC)c(OC)c2)[C@H]1OC	9%	23%[21.6 µM]	-7	10µM*	?	/
Nc1ccc(N(CCO)CCO)cc1	13µM*	8.9µM*	-38*	32%	16µM*	37%
COc1cc(Br)c(CN2C(=O)NC3(CCCCCC3)C2=O)cc1OC	9%	/	10	/	/	/
CCCn1c(N)c(C(=O)CSc2nnnn2-c2ccc(O)cc2)c(=O)n(C)c1=O	0%	6%	4	-1%	-9%	-19%[46.1 µM]
Cc1ccc(CCNC(=O)C2CCN(S(=O)(=O)N3CCCCC3)CC2)cc1	1%	/	/	/	/	/
CC(C)=NNc1nc(-c2ccccc2)cs1	79µM*	22%	1	-8%	-2%	16%
CCc1ccccc1NC(=O)COc1ccc2c(=O)c(Oc3cc(C)ccc3C)coc2c1	45µM*	12%	3	12%	5%	-35%
O=C(CSc1nc2cc(Cl)ccc2c(=O)n1Cc1ccco1)Nc1ccc(S(=O)(=O)N2CCOCC2)cc1	3%	10%	0	-12%	7.9µM*	-17%
